# Reference: PubChem BioAssay AID489025 (Southern Research Specialized Biocontainment Screening …, 2010)
# About 790 (34%) of roughly 2,300 compounds were called active. No rule for the calls is given here. Some of the results follow. Potency and affinity values are given separately.
# Test: THP-1 cell cytotoxicity, dose response, cytotoxicity control for non-replicating M. tuberculosis project (AID 489025)
# Details: THP-1 cell viability; series mostly up to 40 µM; viability: at the top concentration
row,SMILES,viability
1,Nc1ccc2c(c1)oc1ccccc12,101% (inactive)
2,COc1ccc(N2CCN(CC(=O)NC(=O)NC(C)(C)C)CC2)cc1,96.5% (inactive)
3,O=C(c1ccc([N+](=O)[O-])cc1[N+](=O)[O-])N1CCc2ccccc21,103% (inactive)
4,Cc1cc(C)n(C(=O)c2ccc([N+](=O)[O-])cc2[N+](=O)[O-])n1,96% (inactive)
5,CCC1(O)CC(c2ccccc2)=NN1C(=O)c1ccccc1F (configuration not stated),102% (inactive)
6,CCOC(=O)C(C)(C)n1nnc(-c2ccc([N+](=O)[O-])cc2)n1,116% (inactive)
7,CCOC(=O)C1CCN(C(=O)COc2cc(C)c(Br)c(C)c2)CC1,110% (inactive)
8,O=C(COc1ccccc1)Nc1ccc(Cl)cn1,83.5% (inactive)
9,FC(F)c1nnc2ccc(Cl)nn12,72.5% (inactive)
10,O=Cc1coc2ccc3ccccc3c2c1=O,81.1% (inactive)
11,COC(=O)COc1cccc(NC(=O)c2cccc(C)c2)c1,77.6% (inactive)
12,COc1ccc(-c2noc(CCC(=O)Nc3cccc(C)c3)n2)cc1,113% (inactive)
13,CCOC(=O)COc1ccc(C(=O)c2ccccc2)c(O)c1,109% (inactive)
14,CC(C)c1cc(C(=O)N/N=C/C=C/c2ccccc2)n[nH]1,75.9% (inactive)
15,COc1ccc(S(=O)(=O)NCc2ccc3c(c2)cc(C)n3C)cc1,95.4% (inactive)
16,Cc1nnc(N/N=C/c2cccc(OCc3ccc(Cl)c(Cl)c3)c2)n1N,79.3% (inactive)
17,O=C(OCc1nc2ccccc2s1)c1ccc(Br)o1,115% (inactive)
18,CCOC(=O)CCCNC(=O)COC(=O)c1cc(Br)c(Br)s1,105% (inactive)
19,O=C(N/N=C/C(Br)=C/c1ccccc1)c1cnccn1,95.2% (inactive)
20,CCOc1ccc(-c2ccc(C=O)o2)c([N+](=O)[O-])c1,70.5% (inactive)
21,C/C(CC(=O)Nc1ccc(N(C)C)cc1)=N\NC(=O)c1ccncc1,107% (inactive)
22,Cc1cc(Cl)ccc1OC(C)C(=O)Nc1ccc([N+](=O)[O-])cn1 (configuration not stated),79.7% (inactive)
23,Cc1ccc(C)c(NC(=O)c2cc([N+](=O)[O-])cc([N+](=O)[O-])c2)c1,107% (inactive)
24,O=C1CC(=O)CC(c2ccccc2)C1,106% (inactive)
25,O=C1CC(N2CCC(c3nc4ccccc4o3)CC2)C(=O)N1 (configuration not stated),99.5% (inactive)
26,COc1cccc(OCC(=O)NNC(=O)c2cccs2)c1,102% (inactive)

row,SMILES,viability
1,O=[N+]([O-])c1ccc(CN2CCN(c3ccc(F)cc3)CC2)o1,106% (inactive)
2,O=[N+]([O-])c1ccc(CN2CCN(c3ccccc3)CC2)o1,126% (inactive)
3,O=C(c1cccs1)N1CCN(c2ccc(Cl)cc2)CC1,85% (inactive)
4,O=[N+]([O-])c1ccc(N2CCN(Cc3ccc([N+](=O)[O-])o3)CC2)cc1,89.6% (inactive)
5,O=C(NNC(=O)c1cccs1)c1ccc(Br)o1,95.2% (inactive)
6,CCOC(=O)NC(=O)COC(=O)CCCSc1nc2ccccc2s1,119% (inactive)
7,O=C(Cc1ccc(F)cc1)Nc1ccc(Cl)cn1,92.7% (inactive)
8,Cc1ccc2nc(C)c3c(c2c1)SCC3,91.6% (inactive)
9,COc1ccc(OCC(=O)Nc2ccc(N3CCN(C(=O)c4ccco4)CC3)cc2)cc1,103% (inactive)
10,Nc1scc(-c2ccncc2)c1Cl,101% (inactive)
11,CCOC(=O)COc1ccc2c(c1)C(=O)CC(C)(c1cccnc1)O2 (configuration not stated),105% (inactive)
12,COc1cc(/C=N/Nc2cccc3cccnc23)cc(OC)c1O,104% (inactive)
13,C/C(O)=C\c1nc2ccccc2oc1=O,70.5% (inactive)
14,Oc1cc(NCc2cccnc2)ccc1-c1nc2ccccc2o1,72.7% (inactive)
15,CCc1nnc(N/N=C/c2ccc(N3CCC(C)CC3)c([N+](=O)[O-])c2)n1N,85.3% (inactive)
16,COc1cc(/C=N/N(C)C)ccc1OC(=O)c1cccs1,95% (inactive)
17,O=C(COc1ccc2c(c1)CCC2)Nc1ccccn1,99.8% (inactive)
18,Cc1cccc2c(CC(=O)O)noc12,101% (inactive)
19,COc1ccc(/C=C/c2nc3ccccc3c(=O)o2)cc1,80.8% (inactive)
20,COc1cc(OC)cc(-c2nc3ccccc3c(=O)o2)c1,102% (inactive)
21,O=C(C/C=N\OCc1ccc([N+](=O)[O-])cc1)Nc1ccc(Cl)cc1,101% (inactive)
22,O=C(COC(=O)CC1CCCC1)Nc1ccc(OC(F)F)cc1,130% (inactive)
23,COCCCNC(=O)COC(=O)c1ccc(-c2nc3ccccc3s2)s1,93.4% (inactive)
24,CCc1ccc(C(=O)COC(=O)c2ccc(Cl)nc2)cc1,95.8% (inactive)
25,CC(C)Cn1c(N)c(C(=O)COC(=O)c2ccc([N+](=O)[O-])o2)c(=O)n(C)c1=O,94.1% (inactive)
26,Oc1oc(-c2ccco2)nc1C=Nc1cccc(Cl)c1,99.7% (inactive)

row,SMILES,viability
1,CCCCCn1nnc2c(=O)oc3ccccc3c21,97.3% (inactive)
2,CCOc1ccc(OCC(=O)OCc2cc(=O)n3cc(Br)ccc3n2)cc1,97.9% (inactive)
3,CCOC(=O)c1nc2sc3c(c2c(=O)[nH]1)CCC(C)C3 (configuration not stated),87.8% (inactive)
4,Nc1nonc1C(=O)NCCN=Cc1cc(Cc2ccccc2)cc(Br)c1O,96.6% (inactive)
5,COc1cccc(COC(=O)CCNC(=O)c2ccc(Cl)cc2)c1OC,112% (inactive)
6,COc1ccccc1C(c1nnnn1Cc1ccccc1)N1CCC(C(N)=O)CC1 (configuration not stated),104% (inactive)
7,C/C(=N\NC(=O)c1ccc([N+](=O)[O-])c(C)c1)c1ccccc1Cl,88.1% (inactive)
8,CCCCNC(=O)N1CCc2ccccc2C1,120% (inactive)
9,COc1ccc(N=N/C(=C\O)C(=O)c2ccco2)cc1,106% (inactive)
10,Cc1ccc(C(=O)O/N=C(\N)c2cccc([N+](=O)[O-])c2)cc1,98.6% (inactive)
11,Cc1[nH]c2ccccc2c1C(=O)C(C)OC(=O)c1ccc([N+](=O)[O-])o1 (configuration not stated),81.2% (inactive)
12,CCOC(=O)c1cc(-c2c(Cl)cccc2Cl)no1,94.5% (inactive)
13,O=C(OCCCOC(=O)c1ccc([N+](=O)[O-])o1)c1ccc([N+](=O)[O-])o1,99.9% (inactive)
14,O=C(Nc1nccs1)c1cc2cc(Cl)ccc2oc1=O,87.5% (inactive)
15,N=c1oc2ccccc2cc1C(=O)NC1CCCCCC1,108% (inactive)
16,O=C(COC(=O)c1cccc(C(F)(F)F)c1)NCc1ccccc1,117% (inactive)
17,CCOC(=O)c1cn(Cc2cccc(Cl)c2)nn1,106% (inactive)
18,CSc1ccccc1NC(=O)c1cc(C(C)C)on1,101% (inactive)
19,CCCCNS(=O)(=O)c1ccc(OCC(=O)OC)cc1,89.7% (inactive)
20,O=c1oc(/C=C/c2ccc([N+](=O)[O-])s2)nc2ccccc12,83.4% (inactive)
21,C=C(C)C1Cc2cc3ccc(=O)oc3cc2O1 (configuration not stated),85.2% (inactive)
22,C/C(=N\NC(=O)c1nn(C)cc1Cl)c1ccncc1,107% (inactive)
23,CCOc1ccc(-c2cc(CCCC(=O)NCCC(C)C)no2)cc1,103% (inactive)
24,O=c1c(=Nc2ccccc2O)c(=O)c2ccccc12,105% (inactive)
25,O=C(O)c1[nH]c(=O)[nH]c(=O)c1F,80.6% (inactive)
